Measurements taken from ChEMBL document CHEMBL4513216, “Probing the Open Global Health Chemical Diversity Library for Multistage-Active Starting Points for Next-Generation Antimalarials” (ACS Infect Dis, 2020).
The whole screen tested about 68,000 compounds, of which about 2,700 (4%) showed an effect of 50% or more. For the sample, strong results were picked, then their nearest neighbours and some compounds at random.

The compounds below were run on Plasmodium berghei (assay: Screen against P. berghei liver stage (PbLuc), transformed with Luciferase, at 2uM). Conditions: tested at 2 uM.
Type: functional, HepG2

SMILES | INHIBITION [%]
COCc1cc(CNC(=O)c2c(O)cccc2O)n[nH]1 | 30.93
O=C(c1ccoc1)N1CCc2ncc(Cn3cccn3)n2CC1 | 50.17
O=C1COC2(COCCN(Cc3cccnc3)C2)CN1c1ccccc1 (stereo unspecified) | -43.73
COC(=O)CCC(=O)NC(C)Cc1ccccc1Br (stereo unspecified) | 2.7
c1cncc(-c2noc(CN3CCCC3Cn3cccn3)n2)c1 (stereo unspecified) | 5.59
CC(C)(C)OC(=O)NCC1CCCCN1Cc1ccccn1 (stereo unspecified) | -43.28
CC(CNC(=O)N1CCSCC1)Cc1cccs1 (stereo unspecified) | -49.29
CNc1cc(C2CCCN2C(=O)c2ccc(=O)[nH]n2)ccn1 (stereo unspecified) | 51.88
C=Cc1ccc(C(=O)NC2CCCc3nc(N(C)C)ncc32)cc1 (stereo unspecified) | 34.61
Cc1nc2c(c(N(C)Cc3ccccc3-n3cccn3)n1)CCNCC2 | -19.21
Cc1noc(OCC(=O)N2CCCCC2C)n1 (stereo unspecified) | 50.32
Cc1c(-c2cc(C(=O)N3CCc4ncc(Cl)cc4C3)on2)cnn1C | -30.88
Cc1cc(C)n(C2CCCN(C(=O)c3cccc4[nH]ncc34)C2)n1 (stereo unspecified) | -15.33
Cc1nc(C)n(C2CCCN(C(=O)c3csnn3)C2)n1 (stereo unspecified) | 53.45
CC(NC(=O)CCCn1cnc2ccccc2c1=O)c1ncn[nH]1 (stereo unspecified) | 22.27
O=C(O)[C@@H]1CN(C(=O)c2ccc(O)cc2)C[C@H]1c1cccc(F)c1 | 38.65
CCS(=O)(=O)N1CCCC(c2ccnc(N(C)C)c2)C1 (stereo unspecified) | 59.91
NC(=O)CN1C(=O)CO[C@H]2CN(Cc3ccc(F)c(F)c3)C[C@H]21 | 27.65
CC(C)c1nc(CN2CCc3onc(-c4cccc(F)c4)c3C2)no1 | -18.57
CN(Cc1ccsc1)C(=O)Nc1ccc(S(C)(=O)=O)cc1 | -12.75
COc1cccc(S(=O)(=O)NC(=O)COC2CCCC2)c1 | 65.77
COc1cccc(C(=O)N2CCN(C(=O)CCn3ccnc3)CC2)c1 | -14.71
CCC(CC)c1cc(CNC(=O)N2CCC(CO)CC2)on1 | -11.8
CC(C)c1nsc(NC2CCOC3(CCCC3)C2)n1 (stereo unspecified) | 30.06
CC(O)CNC(=O)c1nc(Cc2c(Cl)cccc2Cl)no1 (stereo unspecified) | 20.71
CCC1CN(CC(=O)NCCN(CC)CC)c2ccccc2S1 (stereo unspecified) | 18.23

SMILES | INHIBITION [%]
CC(NCC1CCN(CCO)CC1)c1ccc(F)c(Cl)c1 (stereo unspecified) | -111.19
O=C(NCc1ccccc1)NCC1CCN(Cc2ccsc2)CC1 | 51
Cn1cc(CN2C[C@@H]3COC[C@]3(CNC(=O)c3ccco3)C2)cn1 | 67.67
CC(c1ccc(S(N)(=O)=O)cc1)N(C)C(=O)c1ccccc1I (stereo unspecified) | -28.49
COC(=O)CCNC(=O)c1cnc(Cc2ccc(F)cc2)s1 | -9.47
CCN(CC)[C@@H]1CN(Cc2nccn2C)[C@@H]2CCCO[C@H]12 | -3.53
COc1ccccc1-c1cc(C(F)(F)F)c2c(C)nn(CC(=O)O)c2n1 | 31.51
OCc1csc(N2CCN(Cc3cccc(F)c3)CC2)n1 | 45.82
CCN(CC1CCOC1)C(=O)NCc1nnc2n1CCCCC2 (stereo unspecified) | 7.24
Cc1nccc(C2CCCCN2Cc2ccc(F)cc2)n1 (stereo unspecified) | -10.12
Cc1noc(C(C)N2CCN(Cc3nnc(C4CC4)o3)CC2)n1 (stereo unspecified) | -4.99
Cc1ccc(NCc2ncc(C(C)(C)C)o2)c(Cl)c1 | -32.82
COCCN1C[C@@H](C)[C@@]2(COCCN(C(=O)c3cccs3)C2)C1 | -3.19
CN1CCN(CC2CC2)C(=O)c2cnc(N3CCC(CO)CC3)nc21 | -13.87
CC(C)c1nc(C2CCCN2C(=O)c2cnc[nH]2)no1 (stereo unspecified) | -66
COCCn1cnc(-c2nc(C(=O)N3CCOCC3)c3ccccn23)c1 | 11.37
CN(Cc1ccco1)Cc1ccccc1CNC(=O)c1cnc[nH]1 | 21.27
Cc1nc(CCCNC(=O)C2CC(=O)N(C3CC3)C2)sc1C (stereo unspecified) | -52.42
Cc1ccc(CN2CCC3(CC2)CC(c2cccnc2)C(=O)N3C)o1 (stereo unspecified) | 8.6
CCCNc1ccc(C(=O)NCCc2cccc(OC)c2)cn1 | 19.09
COc1ccnc(NC(Cc2ccccc2)C(N)=O)n1 (stereo unspecified) | 33.9
c1csc(CN2Cc3nccn3CC(Cn3cncn3)C2)c1 (stereo unspecified) | 54.62
Cc1ccsc1CN(CCN(C)C)C(=O)C1=NNC(=O)CC1 | -1.87
Cc1ncsc1CN1C[C@@H]2CN(Cc3cccnc3)CCO[C@@H]2C1 | 54.13
CCS(=O)(=O)N1CCN(c2cc(-n3cnc(C)c3C)nc(C)n2)CC1 | 61.28
